Measured values from PubChem BioAssay AID463173 (ICCB-Longwood Screening Facility, Harvard Medical School, 2010).
The whole screen tested about 52,000 compounds, of which about 4,300 (8.3%) were called active. The entries come from a sample that favours actives as a whole. Values without a mark were called inactive. Cut-off read from the data, not from the text of the source: active = survival mostly below about 52% (no sharp cut-off); inactive = mostly above about 56%.

Each compound was assayed on DeltatarO mutant (assay: S. aureus survival, RN4220 and DeltatarO strains – OD600, teichoic acid synthesis inhibitors, primary screen (AID 463173)). Settings: S. aureus RN4220 wild type/DeltatarO growth, OD600, 18 h, active compounds read low, screened at 18.75 µg/mL (by protocol).
`O=C(COCc1cc(-c2ccc3c(c2)OCO3)on1)NCc1ccccc1Cl` gave a survival of 70%.
With `Cc1ccc(Cl)cc1NC(=O)/C(C#N)=C\c1cn(Cc2ccc(F)cc2)c2ccccc12` the survival was 98%.
Compound `CCN1CCOC(=O)C1CC(=O)Nc1ccc(C(C)=O)cc1` (configuration not stated) has a survival of 59%.
Compound `CCOc1ccc(C(=O)c2oc3ccccc3c2NC(=O)c2cc(=O)c3ccc(C)cc3o2)cc1` has a survival of 134%.
With `CCc1ccc(CN(Cc2ccco2)c2cnc(S(C)(=O)=O)nc2C(=O)Nc2c(C)cccc2C)cc1` the survival was 36% (active).
Work on `Cc1cccc(N2CCN(C(=O)Cn3c(-c4cccs4)cc4ccccc43)CC2)c1C` yielded a survival of 78%.
In the case of `COc1ccc(C)cc1NC(=O)c1cc2c(=O)n3cccc(C)c3nc2s1`, the survival is reported as 86%.
In the case of `COC(=O)CSc1ncc(C#N)c(N)n1`, the survival is reported as 110%.
With `CCc1ccc(N2CC(c3nc4ccccc4n3Cc3ccccc3C)CC2=O)cc1` (configuration not stated) the survival was 52% (active).
`CC(C)CN(CCNC(=O)c1cc(=O)[nH]c2ccc(S(=O)(=O)N3CCCCCC3)cc12)CC(C)C` gave a survival of 86%.
In the case of `COc1cccc(NC(=O)Nc2ccc3c(c2)N(C)C(=O)c2ccccc2S3)c1`, the survival is reported as 51%.
`CC(C)C(c1nnnn1Cc1ccccc1)N1CCN(c2ccccc2)CC1` (configuration not stated) showed a survival of 87%.
For `Cc1ccc(CNC(=O)C(=O)NCC(c2cccs2)S(=O)(=O)c2ccc(C)cc2)cc1` (configuration not stated), the survival was 98%.
In the case of `COC(=O)CC1Oc2ccccc2-n2cc(-c3ccc(C)cc3)nc21` (configuration not stated), the survival is reported as 64%.
In the case of `CCOCCCNC(=O)c1cc2c(=O)n(C)c3ccccc3c2n1C`, the survival is reported as 86%.
Compound `COc1ccc(CN(Cc2ccco2)C(=O)c2ccccc2F)cc1` has a survival of 74%.
With `O=C(CCC1N=C2c3ccccc3N=C(SCc3ccc(Cl)cc3)N2C1=O)NCc1cccs1` (configuration not stated) the survival was 47% (active).
With `CCOC(=O)c1cc(-c2ccc(OC)cc2)n(CCC(=O)Nc2cccc(C)c2C)c1C` the survival was 93%.
`CCOc1ccccc1CC1C(=O)Nc2ccc(Br)cc21` (configuration not stated) showed a survival of 59%.
In the case of `CCc1ccc(NC(=O)CSc2nc3ccccc3c(=O)n2CCNC(C)=O)cc1`, the survival is reported as 87%.
`Cc1oc(-c2ccc(C(=O)N(C)Cc3ccccc3)cc2)nc1CN1CCc2ccccc21` was tested, and the survival was 119%.
`CC(C)c1nc2ccc(C(=O)NCCCN3CCN(c4ccccc4)CC3)cc2o1` gave a survival of 120%.
Compound `CCCCSCCCNC(=O)CN1C(=O)COc2ccc(S(=O)(=O)N3CCCC3)cc21` has a survival of 66%.
`COc1ccc(OC)c(NC(=O)C2=C(C)C(=O)OC23CCCCCC3)c1` was tested, and the survival was 131%.
For `COc1ccc(NC(=O)N(C(C)C)C2CCN(C(C)=O)CC2)c(OC)c1`, the survival was -2% (active).
For `CCC1CCCCN1CCCNC(=O)c1[nH]c2ccccc2c1Sc1ccc(Cl)cc1` (configuration not stated), the survival was -1% (active).
Work on `Cc1ccccc1CN1CCCN(CC(=O)Nc2c(C)cccc2C)S1(=O)=O` yielded a survival of 93%.
In the case of `CCCCCc1nn2cc(-c3ccccc3)nc2s1`, the survival is reported as 105%.
`CCC1CCCCN1C(=O)CSc1nc2c([nH]c3ccccc32)c(=O)n1-c1ccc(OC)cc1` (configuration not stated) was tested, and the survival was 25% (active).
`Cc1ccc(NS(=O)(=O)c2ccc3c(c2)N(C)C(=O)CC(=O)N3C)cc1Cl` was tested, and the survival was 72%.
`COc1cccc(N2CC(NC(=O)c3ccc(S(=O)(=O)N4CCOCC4)cc3)CC2=O)c1` (configuration not stated) showed a survival of 117%.
`COc1cccc(-c2nc3c(C#N)c[nH]n3c2NC2CCCC2)c1OC` was tested, and the survival was 64% (active).
